MsrA inhibitor = inhibits bovine methionine sulfoxide reductase A. purified bovine MsrA, absorbance read-out. inhibition, % at 15.5 µM. 360,000 tested, 0.75% active. AID 651718;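 further: 0% = vehicle wells with enzyme and 100% = reference inhibitor wells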
ABCB6 inh 2 = inhibitors of human ABC transporter ABCB6. 360,000 tested, 0.19% active. fluorescence ratio to DMSO, % at 10 µM. K562-ABCB6 porphyrin accumulation, flow cytometry, 1 h; hits give low values. AID 602162;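 active means fluorescence ratio to DMSO below 75%, the collection mean minus 3 SD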;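 further: signal is porphyrin accumulated inside mitochondria; 100% equals median channel fluorescence of DMSO control wells; lower ratio means ABCB6 inhibition with less porphyrin fluorescence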
Target sequence (Q9NP58 whole entry, looked up): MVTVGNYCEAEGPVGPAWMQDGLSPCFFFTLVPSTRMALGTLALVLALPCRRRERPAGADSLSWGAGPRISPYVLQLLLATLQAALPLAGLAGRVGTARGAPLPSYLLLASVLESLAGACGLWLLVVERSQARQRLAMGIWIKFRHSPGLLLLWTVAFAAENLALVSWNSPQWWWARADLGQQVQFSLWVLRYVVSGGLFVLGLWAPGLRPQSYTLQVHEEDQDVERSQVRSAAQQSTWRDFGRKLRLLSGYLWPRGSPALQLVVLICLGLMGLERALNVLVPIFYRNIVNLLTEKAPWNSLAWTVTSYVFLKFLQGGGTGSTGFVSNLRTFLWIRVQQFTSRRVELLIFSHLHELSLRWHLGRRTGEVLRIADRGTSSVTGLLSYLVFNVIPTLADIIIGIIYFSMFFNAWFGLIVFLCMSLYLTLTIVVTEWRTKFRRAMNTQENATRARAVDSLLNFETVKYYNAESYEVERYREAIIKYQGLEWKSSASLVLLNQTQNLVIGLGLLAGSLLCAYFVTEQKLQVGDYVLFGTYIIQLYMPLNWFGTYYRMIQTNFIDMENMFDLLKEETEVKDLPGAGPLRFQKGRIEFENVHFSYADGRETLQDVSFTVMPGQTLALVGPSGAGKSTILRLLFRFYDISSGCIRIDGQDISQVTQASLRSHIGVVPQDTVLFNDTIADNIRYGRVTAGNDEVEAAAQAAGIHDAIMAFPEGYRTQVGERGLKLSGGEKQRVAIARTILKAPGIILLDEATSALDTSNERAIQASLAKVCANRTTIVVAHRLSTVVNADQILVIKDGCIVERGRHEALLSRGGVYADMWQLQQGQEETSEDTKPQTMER
SMARCA2 activ = increases SMARCA2 function in MMTV reporter cells. MG213 cells, MMTV-luciferase reporter, dexamethasone, overnight. activation, % at 9.1 µM. 370,000 tested, 1% active. AID 652017; in the data active means activation above about 7.8%;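 further: 0% = vehicle wells and 100% = reference activator wells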
bovine MsrA act = activators of bovine methionine sulfoxide reductase A. purified bovine MsrA, absorbance read-out. activation, % at 10.6 µM. 360,000 tested, 0.3% active. AID 602163; in the data active means activation above about 7.5%;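 further: 0% = vehicle and 100% = reference activator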
MsrA inh confirm = confirmation of bovine MsrA inhibitors. purified bovine MsrA, absorbance read-out. 2,300 tested, 41% active. shares compounds with MsrA inhibitor. inhibition, % at 15.5 µM;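 further: coupled to thioredoxin reductase with NADPH and selenocystamine and DMSO as substrate; 0% = vehicle only and 100% = full effect of reference inhibitor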
* marks the source's active call; other numbers are inactive results; i = inactive; x = no result shown. Shown are actives, neighbours in structure and some others; about 2.1% of the full set was active somewhere. Unless noted, no stated cut-off is given here; in the data, active means inhibition above about 4.5%; inactive means the rest.

SMILES | MsrA inhibitor | ABCB6 inh 2 | SMARCA2 activ | bovine MsrA act | MsrA inh confirm
COc1ccc(/C=N/NC(=O)c2[nH]c(C)c(C(=O)N/N=C/c3ccc(OC)cc3)c2C)cc1 | 4.9* | 99 | -1 | -4 | 5.5*
COc1ccc(C2CC(=O)C3=C(C2)Nc2ccccc2N(C(C)=O)C3c2ccco2)cc1 (stereo not drawn) | 3 | 99 | 1 | -12 | x
CC(C)(C)c1ccc(-c2nnc3sc(COc4ccccc4)nn23)cc1 | x | x | 4 | x | x
COc1cc(/C=N/NC(=O)c2nc3ccccn3c2C)cc(OC)c1O | 6.3* | 101 | -3 | -6 | 5.1*
COCCCNC(=O)CSc1nc2c(sc(=S)n2-c2cc(Cl)ccc2OC)c(=O)[nH]1 | 5.8* | 96 | 0 | -14 | 4
O=c1/c(=C\c2cccn2-c2ccccc2)sc2nc3ccccc3n12 | -2 | 97 | 2 | 0 | x
Cc1cccc(NC(=O)CN(C)C(=O)c2ccc3ccccc3n2)c1C | 1 | 97 | 0 | -12 | x
Cc1cccc(NC(=O)Cn2nnc(-c3ccccc3F)n2)c1C | x | x | -5 | x | x
Cc1nc2cc3ccccc3cc2s1 | 0 | 98 | 0 | -4 | x
Cn1c(NC(=O)/C=C\c2ccccc2)cc(=O)n(C)c1=O | 5.3* | 101 | 2 | -4 | 4
O=C(CSc1ccccn1)N/N=C/C=C/c1ccccc1 | 4.9* | 98 | -3 | -6 | 2
N#C/C(=C/c1cccnc1)c1ccccc1 | 6.5* | 99 | -2 | -3 | 3
CC(Nc1nc2ccccc2n2cnnc12)c1ccccc1 (stereo not drawn) | 12* | 95 | 5 | -9 | 7.2*
Cc1cccc[n+]1CCCCCCCCCC[n+]1ccccc1C | 1 | 97 | -5 | -3 | x
Cc1cc(C(=O)Nc2cccc3ccccc23)oc1C | 0 | 99 | 3 | -2 | x
CN(/N=C/C=C/c1ccccc1)c1cc(=O)n(C)c(=O)[nH]1 | 12* | 98 | -2 | -11 | 9.1*
O=c1c(C(c2ccc(Cl)cc2)c2c(O)nc3n(c2=O)CCS3)c(O)nc2n1CCS2 | -1 | 98 | -4 | -6 | x
O=C(/C(C=Nc1cccc(C(F)(F)F)c1)=C(/O)c1ccco1)C(F)(F)F | 2 | 99 | 1 | -4 | x
O=[N+]([O-])c1ccc(Oc2cccc3cccnc23)c([N+](=O)[O-])c1 | 7.3* | 212 | -3 | -11 | 4
O=C(COc1ccc(Br)cc1)OCC(=O)N1CCOCC1 | 0 | 101 | 1 | 0 | x
O=C(O)CCC(=O)Nc1ccc(/C=C/C(=O)C2CC2)cc1 | 7.3* | 91 | -2 | -6 | 3
COc1ccc(S[C@]2(C(=O)N3CCOCC3)CC(=O)N(C(=O)c3ccccc3)[C@@H]2c2ccc(OC)cc2)cc1 | x | x | -3 | x | x
NS(=O)(=O)c1ccc2c(c1)C(=NO)c1cc(S(N)(=O)=O)ccc1-2 | -1 | 94 | 3 | 2 | x
Brc1ccc(-c2nc3ccccc3s2)s1 | 0 | 110 | 3 | 2 | x
C=CCn1c(-c2csc(-c3ccccc3)n2)n[nH]c1=S | 5.4* | 93 | 2 | 0 | 3
SMILES | MsrA inhibitor | ABCB6 inh 2 | SMARCA2 activ | bovine MsrA act | MsrA inh confirm
CC[n+]1ccc(/C=C/c2ccc(N(C)C)cc2)c2ccccc21 | 2 | i | -7 | -1 | x
CC(C)Cn1cnc2c(Sc3c([N+](=O)[O-])ncn3C)nc(N)nc21 | 7.7* | 100 | -3 | -2 | 4
O=C(CCCc1ccccn1)c1cccc2ccccc12 | 2 | 102 | 0 | -11 | x
O=C(CSc1nnc(-c2ccccn2)n1Cc1ccco1)Nc1ccc(Oc2ccccc2)cc1 | x | x | -6 | x | x
Cc1ccc(S(=O)(=O)N(C)[C@H]2C[C@H]3c4cc(-c5ccccc5C)ccc4CCN3C[C@H]2[C@H](C)O)cc1 | x | x | -2 | x | x
CN(C)c1ccc(/C=N/NC(=O)c2ccco2)cc1 | 4.7* | 99 | 5 | -3 | 5.1*
COC(=O)C[C@@H]1CC[C@H]2[C@@H](COc3ccc(NC(=O)Nc4ccccc4C)cc3C(=O)N2C)O1 | x | x | -1 | x | x
CCc1ccc(NC(=O)N2CCCCCC2)cc1 | 0 | 100 | 4 | -4 | x
c1coc(-c2nc3nc4ccccc4nc3n2CC2CCCO2)c1 (stereo not drawn) | 2 | 100 | 0 | 2 | x
CN(C)c1ccc(/C=N/NC(=O)c2ccn(C)n2)cc1 | 6.3* | 100 | 6 | -4 | 4
CN(Cc1ccccc1)c1ncc(C=O)s1 | 7.5* | 93 | -4 | -6 | 5.8*
Cc1[nH]c2ccccc2c1C(C#N)(C#N)C1C(=O)c2ccccc2C1=O | 47* | 110 | -3 | -1 | 46*
CCN(CC)CCCNC(=O)c1oc(=O)c2ccccc2c1-c1ccc(C)cc1 | x | x | 3 | x | x
Cc1ccc(C2=CCN(C)C(=O)N2c2ccccc2)cc1 | x | x | -3 | x | x
CCOc1ccc(/C=N/n2nnnc2N)cc1OCC | 4.8* | 102 | -3 | -4 | 2
Cc1ccc(OC[C@@H](O)CN2CCC(C(O)(c3ccccc3)c3ccccc3)CC2)cc1 | x | x | -5 | x | x
COc1cc(OC)cc(-c2oc(=O)c3cc(OC)c(OC)cc3c2C#CCCO)c1 | 11* | 94 | 1 | -5 | 7.8*
COC(=O)C[C@@H]1CC[C@H]2[C@@H](COc3ccc(NC(=O)c4ccc(C(F)(F)F)cc4)cc3C(=O)N2C)O1 | x | x | -5 | x | x
CCC(C)Cn1cnc2c(Sc3c([N+](=O)[O-])ncn3C)nc(N)nc21 (stereo not drawn) | 4.9* | 97 | -1 | -3 | 4.9*
CCCCNC(=S)N(C)/N=C/c1ccc(OCC(=O)Nc2ccc(OC)cc2)c(OC)c1 | 6.5* | 101 | -5 | -11 | 3
Cc1cc(C(=O)O[C@@H]2CCC[C@@]3(C(=O)N(Cc4ccccc4)c4ccccc43)[C@H]2NC(=O)CCc2ccccc2)no1 | x | x | 0 | x | x
CCCN1CCCc2cc(CN)ccc21 | 16* | 124 | -7 | -6 | -1
CCCCCOC(=O)C(C)c1c(C)[nH]c(=S)[nH]c1=O (stereo not drawn) | 13* | 94 | 1 | -1 | 8.8*
CCCCC(=O)N(C)c1c(CC)nc2c(OCCOc3ccc(F)cc3)cccn12 | 1 | 90 | -6 | -5 | x
COc1cc(/C=N/NC(=O)/C(=C\c2ccc3c(c2)OCO3)NC(=O)c2ccccc2)ccc1O | 8.7* | 99 | -2 | -7 | 4.9*
SMILES | MsrA inhibitor | ABCB6 inh 2 | SMARCA2 activ | bovine MsrA act | MsrA inh confirm
Cc1ccc(C2=N/C(=C\N(C)C)C(=O)O2)cc1 | 5.2* | 100 | 6 | -7 | 5.5*
Cn1cnc([N+](=O)[O-])c1S(=O)(=O)Oc1cccc2ccccc12 | 14* | 108 | -1 | -10 | 7.1*
COC(=O)[C@]12C[C@H](CC(=O)N3CCN(C(=O)C4CC4)CC3)C(=O)N(Cc3ccco3)C1=C[C@H](C(C)C)O[C@@H]2C1CC1 | x | x | -4 | x | x
CC(/C=C/C=C/c1ccccc1)=N\NC(=O)c1cccnc1 | 7.6* | 96 | -4 | -7 | 4.5*
O=C(C1CCN(S(=O)(=O)c2cccs2)CC1)N1CCCCC1 | -1 | 94 | -1 | -13 | x
CN(C)CC(C)(C)CN=Cc1c(O)[nH]c2ccccc12 | 6.0* | 97 | -2 | -6 | 1
COc1ccc(CCNC(=O)c2cc3ccccn3n2)cc1 | x | x | 6 | x | x
COc1cccc2cc(-c3csc(CCn4nc(C)cc4C)n3)c(=O)oc12 | 5.5* | 94 | 0 | -9 | 2
O=C(Nc1ccccc1)n1ccc2ccc(-c3ccc4cc[nH]c4c3)cc21 | x | x | 1 | x | x
O=C(CCc1ccccc1)NC(=S)Nc1cccc(C(=O)O)c1 | 1 | 96 | 6 | -4 | x
COc1cc2cc(C(=O)N/N=C/c3ccc(F)cc3)[nH]c2cc1OC | 4.8* | 97 | -2 | -4 | 6.0*

Source: PubChem
